This excerpt belongs to a sample that is enriched for hits.
Lassa entry inh: qHTS for Inhibitors of binding or entry into cells for Lassa Virus; actives 1.2% (n = 300,000); Potency, µM (series often up to 37.9 µM), most hits filed as inhibitors; Lassa virus pseudotype entry inhibition, cell reporter; calls by dose curve; tested in HEK293 cells; also: nearly all actives have a fitted effect of over 50% in size
Shiga toxin inh: A qHTS for Small Molecule Inhibitors of Shiga Toxin. inhibition, % at 38.7 µM. actives 9.2% (n = 290,000). AID 2315, 2010. Vero cells, Shiga toxin protein synthesis inhibition reporter; in the data active = inhibition mostly above about 28%, no sharp cut-off; inactive = mostly below about 43%
AMA1-RON2 inh: qHTS for Inhibitors of AMA1-RON; Towards Development of Antimalarial Drug Lead: Primary Screen | AlphaScreen AMA1-biotinylated RON2 peptide binding | Plasmodium falciparum AMA1 (3D7) - RON2 peptide interaction | actives 0.2% (n = 360,000) | Potency, µM (highest dose often 58.2 µM), usual class: inhibitors; active = well fitted inhibition curve with a large enough effect; inconclusive = small, poorly fitted or top-dose-only effect; inactive = no such curve, though single readings can be large or run the other way; also: nearly all actives have a fitted effect of over 45% in size
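AMA1 (3D7) with his tag at 25 nM final met compounds first, then biotinylated RON2 peptide at 25 nM; detection used donor plus acceptor beads, 10 µg/mL apiece, read by AlphaScreen after 30 min at room temperature.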
Marburg entry inh: qHTS for inhibitors of binding or entry into cells for Marburg Virus. Marburg virus pseudotyped entry inhibition, cell reporter. actives 1.8% (n = 300,000). Potency, µM (top dose mostly 37.8 µM), hits mostly inhibitors; calls by dose curve; tested in HEK293 cells
Cycloheximide cs: Cycloheximide Counterscreen for Small Molecule Inhibitors of Shiga Toxin; cell reporter, cycloheximide protein synthesis inhibition counterscreen; max response, %; actives 12% (n = 300,000); in the data active = max response mostly above about 13%, no sharp cut-off; inactive = mostly below about 14%; also: read at 38.3 µM for the half of the compounds with a filed dose
Large screens that a line does not name were inactive; ! = not confirmed by another sample.

O=[N+]([O-])c1cccnc1N1CCN(c2ccccc2F)CC1	AMA1-RON2 inh inconclusive, Cycloheximide cs 18
O=C(N/N=C/c1cccc(F)c1)c1c(O)c2c([nH]c1=O)CCCC2	Lassa entry inh inconclusive, Shiga toxin inh 35.9, Marburg entry inh inconclusive, Cycloheximide cs 25.8
COc1ccc(Cc2nc(-c3cccs3)no2)cc1	Shiga toxin inh 70, Cycloheximide cs 33 (no result: Lassa entry inh, Marburg entry inh)
C/C(=N\NC(=O)c1ccccc1)c1ccccc1F	Shiga toxin inh 87, Marburg entry inh inconclusive, Cycloheximide cs 26
NC(=O)c1ccsc1NC(=O)COC(=O)C1CC2CCCC(C1)C2=O (stereo not given)	Lassa entry inh inconclusive, Cycloheximide cs 14.0
O=C(N/N=C/c1cccc(F)c1)NC1CCCCC1	Cycloheximide cs 18.7 (no result: Lassa entry inh)
Cc1cc(NC(=O)C(C)Oc2ccc(Cl)cc2Cl)no1 (stereo not given)	none
CC(=O)Nc1ccc(S(=O)(=O)c2ccc(N)cc2)cc1	Shiga toxin inh 24!, Cycloheximide cs 18! (no result: Lassa entry inh, Marburg entry inh)
Cn1c(=O)c2[nH]c(CNCc3ccccc3Cl)nc2n(C)c1=O	none
CC1=NN(/C(=N\c2nnc(C)s2)Nc2ccc(C(C)(C)C)cc2)[C@H](c2ccc(C)cc2)S1	Shiga toxin inh 27.2, Marburg entry inh 8.2µM
Cc1cc(NC(=O)CCC(=O)N(c2cccc(F)c2)C(C(=O)NC2CCCC2)c2ccc(C)o2)no1 (stereo not given)	Lassa entry inh inconclusive, Marburg entry inh inconclusive
Cc1cccc(-c2noc(CN(C(=O)C(c3ccccc3)c3ccccc3)C(C)C)n2)c1	none (no result: Lassa entry inh, Marburg entry inh)
CC(C)(C)C(=O)Oc1ccc2cc(-c3ccc4ccccc4n3)c(=O)oc2c1	none
COc1ccc2c(c1)C1=NN(/C(C)=C\C(C)=O)C(c3ccccc3)C1CC2 (stereo not given)	Shiga toxin inh 71, Cycloheximide cs 26
COc1ccc(CN(C(=O)CSc2nnc(-c3c[nH]c4ccccc34)o2)c2ccc(F)cc2)cc1OC	Lassa entry inh 7.1µM, Shiga toxin inh 51, Marburg entry inh inconclusive, Cycloheximide cs 41
COC(=O)c1c(C)oc2ccc(N(C(=O)c3ccncc3)S(=O)(=O)c3ccc(C)cc3C)cc12	Lassa entry inh inconclusive, Marburg entry inh 5.6µM
O=C(Nc1cccc(S(=O)(=O)N2CCCCC2)c1)c1ccc2ccccc2n1	Cycloheximide cs 25
O=C(CSc1nc(C2CCCCC2)n(-c2ccccc2)n1)NCC(F)(F)F	Marburg entry inh inconclusive
COc1ccc(NC(=O)COC(=O)CNC(=O)COc2ccccc2)cc1OC	none (no result: Shiga toxin inh, Cycloheximide cs)
CCN(CC)S(=O)(=O)c1ccc(N=Nc2c(C)[nH]n(C(N)=S)c2=O)cc1	Shiga toxin inh 73, Marburg entry inh inconclusive, Cycloheximide cs 40
O=C(NCCC1=CCCCC1)C1CCN(C(=O)Cc2ccccc2)CC1	Lassa entry inh inconclusive
Cc1ccc(CNc2ccc(N3C(=O)CC(C)C3=O)cc2[N+](=O)[O-])cc1 (stereo not given)	none
CN(C)C(=O)CSc1cccc2cccnc12	Marburg entry inh inconclusive, Cycloheximide cs 12
Cc1ccc(CSCC(=O)N2CCOCC2)cc1	Marburg entry inh inconclusive, Cycloheximide cs 20
CCc1nc2c(sc3nc4c(cc32)COC(C)(C)C4)c(=O)n1Cc1ccccc1	Marburg entry inh inconclusive
COc1cc2ncn(-c3cc(OC(C)c4ccccc4Cl)c(C(N)=O)s3)c2cc1OC (stereo not given)	Lassa entry inh 2.5µM (no result: Shiga toxin inh, AMA1-RON2 inh, Marburg entry inh, Cycloheximide cs)
COc1ccc(-c2nc3scc(CCNS(=O)(=O)c4cccc(C(C)=O)c4)n3n2)cc1	none (no result: Shiga toxin inh, AMA1-RON2 inh, Marburg entry inh, Cycloheximide cs)
COc1ccc(OCCSc2nnc(C)n2-c2ccccc2)cc1	Lassa entry inh 9.2µM, Marburg entry inh inconclusive
O=C(CNC(=O)c1ccco1)NC1CCCCCC1	Lassa entry inh inconclusive, Marburg entry inh inconclusive (no result: Shiga toxin inh, Cycloheximide cs)
Cn1cc(CN2CCN(Cc3ccccc3)C(CCO)C2)c(-c2ccccc2)n1 (stereo not given)	none (no result: Lassa entry inh, Marburg entry inh)
O=C(Nc1ccc(-c2nc3ncccc3o2)cc1)c1ccc([N+](=O)[O-])o1	none
NC(=O)C(=O)NN=C1C2CC3CC(C2)CC1C3	Marburg entry inh inconclusive, Cycloheximide cs 8.0
CC(C)CN1CCC(=O)N(CCSc2ccccc2)CC1	Shiga toxin inh 37, Cycloheximide cs 39 (no result: Lassa entry inh, Marburg entry inh)
Cc1nnc(NC(=O)c2cccc(S(=O)(=O)N(C)c3cccc(Cl)c3)c2)s1	none (no result: Lassa entry inh, Shiga toxin inh, Marburg entry inh, Cycloheximide cs)
O=C(c1ccco1)N1CCN(C(=O)c2ccc(COc3ccc(Cl)cc3Cl)o2)CC1	Lassa entry inh 13µM, Marburg entry inh inconclusive (no result: Shiga toxin inh, Cycloheximide cs)
CCc1ccc(C2=NNC(=Nc3cccc(S(=O)(=O)N(C)C)c3)SC2)cc1	Lassa entry inh inconclusive, Marburg entry inh inconclusive
CC(C)N=C1NN=C(c2cccs2)CS1	Shiga toxin inh 54, Cycloheximide cs 35
CCn1cc(C(=O)OCC(=O)Nc2cccc(Cl)c2C)c(=O)c2ccc(C)nc21	none (no result: Shiga toxin inh, AMA1-RON2 inh, Cycloheximide cs)
COc1ccccc1OCCC(=O)N1CCN(c2ccccc2OC)CC1	none
COC(=O)c1sc(NC(=S)NC(=O)c2ccccc2)nc1C	Lassa entry inh inconclusive, Marburg entry inh inconclusive, Cycloheximide cs 26
O=C(CSc1nc2ccccc2s1)c1ccc(O)cc1O	Shiga toxin inh 59, Cycloheximide cs 22 (no result: Lassa entry inh, Marburg entry inh)
CCOC(=O)c1c(C)[nH]c(CCC(=O)NCc2cccc(C)c2)c1C	none (no result: Shiga toxin inh, AMA1-RON2 inh, Marburg entry inh, Cycloheximide cs)
CCN(C(=O)c1cc2ccccc2oc1=O)c1ccccc1	Lassa entry inh inconclusive, Cycloheximide cs 24
CCOc1cc(/C=N/NC(=S)Nc2ccccc2C(F)(F)F)ccc1OCC(=O)N1CCOCC1	Lassa entry inh inconclusive, Marburg entry inh inconclusive
CCCn1c2ccccc2c2nc3ccccc3nc21	Cycloheximide cs 19
CCC(C)N(C(=O)CSc1nnc(C)n1C)C1CCS(=O)(=O)C1 (stereo not given)	none (no result: Shiga toxin inh, Cycloheximide cs)
CC(=O)N1CCCc2cc(S(=O)(=O)NCc3ccccc3Cl)ccc21	none (no result: Shiga toxin inh, AMA1-RON2 inh, Marburg entry inh, Cycloheximide cs)
CCC[C@H]1CN(c2ccccc2)C(=O)[C@@H]1CC(=O)NC	none (no result: Lassa entry inh, Shiga toxin inh, Marburg entry inh, Cycloheximide cs)
O=C(CSc1nc2c([nH]c3ccccc32)c(=O)n1-c1ccccc1)N1CCCc2ccccc21	none (no result: Shiga toxin inh, AMA1-RON2 inh, Marburg entry inh, Cycloheximide cs)
O=C(CCCCCn1c(=O)[nH]c2ccccc2c1=O)NCc1cccc(Cl)c1	none (no result: Shiga toxin inh, AMA1-RON2 inh, Marburg entry inh, Cycloheximide cs)
O=C(O)/C=C/C(=O)c1ccc(O)cc1	none
COc1ccc(OC)c(NC(=O)Cn2cc(C#N)c3cc(Br)ccc32)c1	none
COC(=O)c1ccc(N/C=C/C(=O)c2ccccc2)cc1	Lassa entry inh inconclusive, Shiga toxin inh 48, Marburg entry inh inconclusive, Cycloheximide cs 43
CC(=O)Nc1ccc(SCC(=O)c2cc(C)n(C)c2C)cc1	Lassa entry inh inconclusive
O=C(Nc1cccnc1)c1noc2c1CCCC2	Shiga toxin inh 85.4, Cycloheximide cs 46.8
COc1ccc(NC(=O)c2ccccc2O)c(OC)c1	Shiga toxin inh 88, Cycloheximide cs 51
N#C/C(=C/c1ccc(N2CCCCCC2)o1)c1cccc(F)c1	Marburg entry inh inconclusive
